Shown are actives, neighbours in structure and some others; about 21% of the full set was active somewhere.
DT40 TDP1 no CPT: qHTS for Inhibitors of human tyrosyl-DNA phosphodiesterase 1 (TDP1): qHTS in cells in absence of CPT. Potency, µM (titrated, usually from 46.2 µM), inactives show at the highest dose activity change, negative = growth inhibition, hits mostly inhibitors. AID 686978, 2013. actives 15% (n = 420,000). DT40 Tdp1-/- hTDP1 cells, no CPT, ATP luminescence, 48 h; further: potency means the concentration at half of the fitted maximal effect; nearly all actives have a fitted effect of over 55% in size
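Seeded 400 DT40-hTDP1 cells/well (vehicle DMSO, no 20 nM CPT); pinned compounds; ≥48 hr at 37 °C; CellTiter-Glo luminescence as viability measure.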
DT40 TDP1 CPT: growth inhibition of DT40 Tdp1-/-;hTDP1 cells with camptothecin (screen for TDP1 inhibitors) | Potency, µM (series often up to 46.2 µM), without a hit: at the highest dose activity change, negative = growth inhibition, usual class: inhibitors | actives 12% (n = 420,000) | chicken DT40 Tdp1-/-;hTDP1 cells + 20 nM CPT, ATP luminescence, 48 h; further: potency means the concentration at half of the fitted maximal effect; nearly all actives have a fitted effect of over 55% in size
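Cell growth measured by CellTiter-Glo luminescence after a minimum 48 h, 37 C compound exposure with 20 nM CPT in Tdp1-knockout DT40 cells stably expressing hTDP1, seeded 400/well; qHTS titration format.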
IL-1B inflam inh: inhibitors of inflammasome signaling (IL-1 beta secretion); THP-1 LPS/ATP IL-1B secretion, AlphaLISA, 16 h; active compounds read low; activity change, % at 57.5 µM; actives 4.7% (n = 360,000); AID 743279; in the data active means activity change below about -50%; inconclusive means mostly about -30% to -49%
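THP-1 cells pretreated 1 hr with compounds (up to 57.5 uM final), then stimulated with LPS (250 ng/mL final) plus ATP (1.25 mM final); secreted IL-1B measured by AlphaLISA after 16 hr, decreased signal indicating inhibition.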
ELG1 DNA repair: inhibitors of ELG1-dependent DNA repair in HEK293T cells; actives 2.3% (n = 330,000); HEK293T ELG1-luciferase reporter, luminescence, 16 h; DNA damage induced by 5-fluorouridine; Potency, µM (titrated, usually from 46.1 µM), without a hit: at the highest dose activity change, negative = inhibition, most hits filed as inhibitors; further: potency means the concentration at half of the fitted maximal effect; nearly all actives have a fitted effect of over 55% in size
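In this reporter screen, reduction of luminescence relative to DMSO vehicle indicated activity. Compounds and 5-fluorouridine were added together to 2,000 cells per well, incubated for 16 hr at 37 °C, then developed with ONE-Glo.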
RORg inh: ROR gamma (mouse) transcription inhibition; P51450; Drosophila S2 Gal4-RORgamma UAS-luciferase reporter, 20 h; Potency, µM (series often up to 53.6 µM), for inactives: at the top dose activity change, negative = inhibition, actives largely listed as inhibitors; actives 5.4% (n = 310,000); AID 2551; further: potency means the concentration at half of the fitted maximal effect; nearly all actives have a fitted effect of over 60% in size
Target sequence (P51450 whole entry, looked up, the tested form may be a part): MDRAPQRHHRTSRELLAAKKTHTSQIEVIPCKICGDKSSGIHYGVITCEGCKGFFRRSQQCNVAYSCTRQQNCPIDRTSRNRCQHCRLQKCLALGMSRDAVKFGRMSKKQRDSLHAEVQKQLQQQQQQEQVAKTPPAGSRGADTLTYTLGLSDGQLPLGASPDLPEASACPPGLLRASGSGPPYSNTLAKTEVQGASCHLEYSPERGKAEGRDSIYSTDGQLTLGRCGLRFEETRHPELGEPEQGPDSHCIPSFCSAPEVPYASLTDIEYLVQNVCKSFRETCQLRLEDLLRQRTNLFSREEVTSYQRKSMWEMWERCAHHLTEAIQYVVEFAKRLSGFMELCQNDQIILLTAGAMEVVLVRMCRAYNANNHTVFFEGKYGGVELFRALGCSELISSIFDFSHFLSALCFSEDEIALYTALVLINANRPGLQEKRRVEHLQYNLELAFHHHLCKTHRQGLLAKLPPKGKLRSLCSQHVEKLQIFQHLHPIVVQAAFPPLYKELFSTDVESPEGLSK
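Compounds are pin-transferred onto Drosophila Schneider cells expressing a copper-inducible Gal4–ROR gamma transactivation domain fusion. After 1 hr, copper sulfate is added to 700 uM final; luciferase is read 20 hr later.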
VP16 counter: Gal4-VP16 reporter inhibition counter-screen | actives 3.5% (n = 310,000) | Potency, µM (titrated, usually from 53.6 µM), inactives show top-dose activity, negative = inhibition, most hits filed as inhibitors | Drosophila S2 Gal4-VP16 UAS-luciferase, luminescence, 20 h;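 further: Gal4-VP16 expression switched on by copper sulfate through the metallothionein promoter; potency means the concentration at half of the fitted maximal effect; nearly all actives have a fitted effect of over 50% in size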
Numbers without * were called inactive; u = inconclusive; x = no result shown; [ ] = dose if it differs, or a comment. Unless noted, the call rests on the fitted dose curve; in most records, active means well fitted curve in the direction sought with a large enough effect; inconclusive means small, poorly fitted or top-dose-only effect, or another doubt; inactive means no such curve, though single readings can be large; an effect the other way counts as inactive or inconclusive. On the % scale 0 is the no-effect control and ±100 the full control effect.

SMILES	DT40 TDP1 no CPT	DT40 TDP1 CPT	IL-1B inflam inh	ELG1 DNA repair	RORg inh	VP16 counter
Cc1cc2nc(-c3cccc(NC(=O)COc4ccc(C(C)C)cc4)c3)oc2cc1C	16µM*	21µM*	x	x	x	x
COc1ccc(CNCC(O)(c2ccccc2)c2ccc(F)cc2)cc1OC (stereo not given)	15µM*	u	-88*	-15%	42%	u
CS(=O)(=O)c1nc(S(=O)(=O)c2ccc(Cl)cc2)c(NCCCn2ccnc2)s1	20%	5%	-56*	u	4%	-6%
COC(=O)c1c(NC(=O)C2COc3ccccc3O2)sc2c1CCN(C(C)=O)C2 (stereo not given)	u	12µM*	14	u	-2%	-3%
CN(C)Cc1ccccc1-c1cncnc1Nc1ccc(F)cc1	-10%	-17%	x	x	2%	0%
Cc1ccsc1/C=C(/C#N)C(=O)NCc1ccccc1	-7%	3%	-9	u	40%	22%
COc1cccc(NC(=O)C2CCCN(S(=O)(=O)c3cccc4nsnc34)C2)c1 (stereo not given)	16µM*	u	-8	u	39%	-9%
CCOC(=O)c1c(C)[nH]c(C(=O)OC(C)C(=O)NC2(C#N)CCCCC2)c1C (stereo not given)	u	u	-9	x	x	x
CCN1CCN(CCCN(Cc2ccco2)C(=S)Nc2ccc(Cl)cc2)CC1	-14%	-6%	-28	5%	-18%	-7%
c1ccc2c(CCNc3ncnc4nc[nH]c34)c[nH]c2c1	12µM*	6.5µM*	73	6.5µM*	u	u
CO[C@@H]1/C=C\CC(=O)N2CCC[C@@H]2C(=O)OC[C@H](C)C(=O)OC[C@H]1C	x	x	x	x	13%[10 µM]	3%[10 µM]
CCOC(=O)c1c(C)[nH]c(C)c1S(=O)(=O)N(C)CC(=O)N(C)Cc1ccccc1	0%	-19%	0	2%	-25%	u
CC(C)C1/C(=N/O)CC(c2ccccc2)NC1c1ccccc1 (stereo not given)	21µM*	16µM*	-23	16µM*	9%	2%
COC(=O)[C@H](COC(C)(C)C)NC(=O)O[C@@H]1Cc2cc(Br)ccc2O[C@H]1c1cccc(OC)c1	x	x	x	x	27%	-5%
Cc1onc(-c2c(F)cccc2Cl)c1C(=O)NC(=S)NC1CCSC1=O (stereo not given)	11%	17%	-7	-12%	7.1µM*	7.1µM*
COc1ccccc1NC(=O)CCc1nc(-c2cccs2)no1	-17%	-2%	12	14%	25%	2%
COc1ccc(-c2nc3ccccc3o2)cc1NC(=O)COc1ccc(C(C)(C)C)cc1	16µM*	u	x	x	x	x
COC(=O)[C@H]1C[C@@]2(O)CN(S(=O)(=O)c3ccc(C)cc3)C[C@@]2(OC(=O)NC2CC2)C[C@H]1C(=O)OC	-27%	4%	9	x	x	x
COc1ccccc1CCNC(=O)C1CCN(c2nc3ccccc3nc2C(F)(F)F)CC1	7.3µM*	16µM*	x	x	x	x
COC(=O)c1c(-c2ccc(Br)cc2)csc1NC(=O)Cc1ccc(OC)c(OC)c1	10µM*	u	-6	18µM*	u	u
CCOc1ccc(NC(=S)Nc2ccccc2C2CC2)cc1	4.1µM*	5.8µM*	-13	10%	2.8µM*	11µM*
O=S(=O)(Cc1nnnn1-c1ccccc1)c1ccc(F)cc1	-1%	7%	35	6%	-5%	-2%
Cc1ccc(-n2c(N)c(-c3nc4ccccc4n3C)sc2=S)cc1	u	u	21	u	5µM*	u
COc1ccc(NC(=O)CN(c2cc(C)cc(C)c2)S(=O)(=O)c2c(C)noc2C)cc1OC	u	u	13	u	35%	4%
NC(Cc1ccccc1)c1csc(Nc2ccc(C(F)(F)F)cn2)n1 (stereo not given)	21µM*	21µM*	-53*	x	x	x
CN(C)Cc1c(O)c(Cl)cc2c3c(c(=O)oc12)CCCC3	15µM*	u	21	11%	-22%	9%
Cc1ccc(C(=O)CSc2nc3ccccc3o2)cc1	-5%	2%	-54*	u	u	u
CCc1ccccc1N(CC)C(=O)c1cn(C)c(=O)c2cc(OC)c(OC)cc12	u	-12%	0	u	42%	-3%
Cc1oc2ncn(CC(C)C)c(=O)c2c1C(=O)NCCCN1CCCCC1C (stereo not given)	-4%	-13%	x	x	x	x
